Screens deposited in PubChem BioAssay by several laboratories.
Mtb betalactam: beta-lactam sensitization of Mtb H37Rv, H37Rv. hit rate 0.27% among 330,000. M. tuberculosis H37Rv growth with meropenem, percent inhibition. inhibition, % at 25 µM; call rule not given here;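 note: growth measured after seven days incubation then overnight dye step; 0% = bacteria only wells and 100% = bacteria with antibiotic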
CCHFV vOTU inh: CCHFV vOTU protease inhibitors, primary screen, biochemical, Pep-AMC substrate, fluorescence; Crimean-Congo hemorrhagic fever virus L polyprotein viral ovarian tumor (vOTU) protease …; inhibition, % at 11.5 µM; hit rate 0.55% among 370,000; AID 651958, 2012; in the data active = inhibition above about 30%; note: 0% = vehicle wells with enzyme and 100% = no enzyme wells
GDH-TPI counter-1: GDH-TPI coupling enzyme inhibitors, primary screen, artefact control for M. tuberculosis FBA inhibitor project, biochemical, absorbance, full deck; GDH-TPI coupled enzyme counterscreen, NADH absorbance; inhibition, % at 4.8 µM; hit rate 1.2% among 360,000; AID 588335, 2011; in the data active = inhibition above about 30%;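 note: 0% = DMSO wells and 100% = wells lacking the enzyme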
Mtb FBA inh: Mtb FBA enzyme inhibitors, primary screen, biochemical, fluorescence, strain H37Rv; Fructose-bisphosphate aldolase (Mycobacterium tuberculosis (strain ATCC 25618 / H37Rv)), …; purified M. tuberculosis FBA, fluorescence read-out; inhibition, % at 1 µM; hit rate 2.3% among 360,000; AID 588726, 2011;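 note: 0% = vehicle and 100% = reference inhibitor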
Target sequence (P9WQA3 whole entry, looked up): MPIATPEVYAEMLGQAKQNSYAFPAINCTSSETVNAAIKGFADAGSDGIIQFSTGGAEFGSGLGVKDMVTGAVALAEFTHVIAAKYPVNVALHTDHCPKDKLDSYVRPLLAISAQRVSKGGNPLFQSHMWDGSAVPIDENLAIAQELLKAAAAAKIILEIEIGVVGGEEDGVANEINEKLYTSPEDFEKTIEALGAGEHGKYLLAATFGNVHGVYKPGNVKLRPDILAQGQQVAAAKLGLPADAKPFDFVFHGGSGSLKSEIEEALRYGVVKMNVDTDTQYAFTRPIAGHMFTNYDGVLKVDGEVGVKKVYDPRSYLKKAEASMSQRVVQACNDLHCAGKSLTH
MazF activator: activators of E. coli MazEF toxin-antitoxin RNase, primary screen, biochemical, fluorescence, uHTS; activation, % at 20 µM; FAM/BHQ RNA-DNA oligo cleavage fluorescence, 5 h; AID 504720, 2011; Endoribonuclease toxin MazF (Escherichia coli (strain K12)), P0AE70; hit rate 0.32% among 350,000; in the data active = activation above about 50%
Target sequence (P0AE70 whole entry, looked up): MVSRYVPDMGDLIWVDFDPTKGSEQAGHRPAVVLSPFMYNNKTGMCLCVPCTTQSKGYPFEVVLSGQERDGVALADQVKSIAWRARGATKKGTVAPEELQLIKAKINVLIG
Mtb FBA confirm: M. tuberculosis aldolase blockers, biochemical, fluorescence, strain H37Rv, confirmation. hit rate 78% among 5,600. shares compounds with Mtb FBA inh. purified M. tuberculosis FBA, fluorescence read-out. inhibition, % at 1 µM;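 note: 0% = vehicle wells and 100% = reference inhibitor wells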
GDH-TPI counter-2: GDH-TPI coupling enzyme inhibitors, artefact control for M. tuberculosis FBA inhibitor project, biochemical, fluorescence, high throughput. GDH-TPI coupled enzyme counterscreen. AID 652141, 2013. hit rate 81% among 5,600. inhibition, % at 1 µM. shares compounds with Mtb FBA inh; in the data active = inhibition above about 10%
* = called active by the depositor; / = no result given; + = active, no number. This is a sample that favours compounds with a hit; in the whole collection about 4% have one here. Cut-off read from the data, not from the text of the source, unless noted: active = inhibition above about 27%; inactive = the rest.

SMILES | Mtb betalactam | CCHFV vOTU inh | GDH-TPI counter-1 | Mtb FBA inh | MazF activator | Mtb FBA confirm | GDH-TPI counter-2
Cc1ccc(C(=O)NNc2c3ccccc3nc3ccccc23)cc1 | 22 | -26 | 23 | 36* | -9 | 97* | 103*
COc1cc(/C=N/NC(=O)c2ccncc2)c([N+](=O)[O-])cc1OC | 99 | 9 | 10 | -3 | 3 | / | /
OC1CCN(c2cc(-c3ccccc3)nc3cc(-c4ccc(F)cc4)nn23)CC1 | 7 | -11 | 2 | 22 | 3 | / | /
Cc1cccc(CNC(=O)c2ccccc2N)c1 | 1 | -31 | -10 | 58* | -5 | 137* | 102*
CCOc1c2ccc(C(=O)NCc3ccc(OC)cc3)cc2nn1CCOC | -4 | -56 | 4 | 60* | 0 | 99* | 72*
CCN(CC)c1ccc2cc(S(=O)(=O)c3ccc(Cl)cc3)c(=O)oc2c1 | 7 | -13 | 16 | 9 | 15 | / | /
Cn1c2ccc(F)cc2c2ncn(CC3CCCO3)c(=O)c21 (stereo not given) | 0 | -17 | 17 | 27* | 11 | 176* | 180*
Cc1cc(Cl)ccc1NC(=O)CCC(=O)N/N=C/c1cccnc1 | 1 | -3 | -1 | 1 | -6 | / | /
Cc1c(OCc2ccc(C(=O)O)o2)ccc2c3c(c(=O)oc12)CCC3 | 2 | -26 | 12 | 72* | -3 | 28* | 25*
COC1=C(Nc2ccccc2)C(=O)c2ccccc2C1=O | 11 | 15 | 0 | -5 | -3 | / | /
CC(C)c1ccc(C(=O)Nc2ccc(S(=O)(=O)NC3=NCCCCC3)cc2)cc1 | / | 5 | -12 | 0 | -6 | / | /
CC(=O)c1cccc(NC(=S)Nc2cccc3ccccc23)c1 | -17 | 1 | 8 | 42* | -1 | 63* | 33*
CN(C)[C@@H]1CCN(c2ccc3c(c2)OCCCN(C2CC2)S3(=O)=O)C1 | / | 4 | / | / | / | / | /
N#Cc1cc2c(ccc3ccccc32)oc1=O | 96 | -57 | 1 | 73* | -11 | 168* | 141*
COc1ccccc1N1CCN(C(=O)c2coc(=O)c(Br)c2)CC1 | -3 | -30 | 15 | 84* | 1 | + | +
CC(C)C[C@H]1COc2cccc(N3CCSCC3)c2S(=O)(=O)N1C | / | -3 | / | / | / | / | /
Cc1nnc(N2C(=O)C(O)=C(C(=O)c3ccco3)C2c2ccc(F)cc2)s1 (stereo not given) | -1 | -6 | 27 | 1 | 2 | / | /
O=C(N/N=C/c1ccncc1)c1nc2ccccc2c(=O)[nH]1 | 2 | -1 | 19 | 1 | 7 | / | /
Cc1cccc(-n2cnc3c(c2=O)c2nc4ccccc4nc2n3Cc2ccco2)c1 | 18 | -3 | 7 | 16 | 9 | / | /
CCSc1nc2c(c(=O)[nH]1)C(c1ccc(C)cc1)C1=C(CCCC1=O)N2 (stereo not given) | -8 | -22 | 6 | 29* | 4 | 148* | 126*
O=C(CNC1CCCCC1)Nc1cc(S(=O)(=O)N2CCOCC2)ccc1Cl | -4 | -12 | 3 | 106* | 6 | + | +
N#Cc1c(N)n(-c2ccc(O)cc2)c2nc3ccccc3nc12 | -7 | 14 | 2 | 0 | 3 | / | /
COc1ccccc1-c1cc(NC=O)c2ncc(-c3ccc(S(C)(=O)=O)cc3)n2c1 | / | -33 | 19 | 104* | / | + | +
CC(=O)NC(c1ccco1)c1cc(Cl)c2ccc(Cl)nc2c1O (stereo not given) | 0 | 0 | 3 | -1 | 1 | / | /
COc1ccc2c(COC(=O)[C@H](C)NS(=O)(=O)c3ccccc3F)cc(=O)oc2c1 | 0 | -52 | 20 | 109* | 2 | + | 153*
SMILES | Mtb betalactam | CCHFV vOTU inh | GDH-TPI counter-1 | Mtb FBA inh | MazF activator | Mtb FBA confirm | GDH-TPI counter-2
CCOc1ccccc1Oc1coc2cc(O)ccc2c1=O | -2 | -21 | 22 | 53* | -2 | 41* | 26*
Cc1cccc(C(=O)Nc2ccc3c(c2)C(=O)NC3=O)c1 | 3 | -44 | 17 | 45* | 6 | 0 | 2
CCOC(=O)c1oc2nc3c(cc2c1N)COC(C)(C)C3 | 7 | -41 | 12 | 45* | 5 | 12 | 17*
CCc1cc2c(=O)c(-c3cnn(-c4ccccc4)c3)c(C)oc2c(CN2CCCCC2)c1O | 99 | -7 | 22 | 41* | 2 | + | +
CCN(CC)c1ccc2c(C)c(CO)c(=O)oc2c1 | -2 | -111 | 8 | 49* | -3 | + | +
CC(OC(=O)c1ccccc1NCc1ccco1)C(=O)Nc1ncc(Cl)cc1Cl (stereo not given) | -10 | -23 | -5 | 57* | -3 | 9 | -7
COC(=O)[C@]12C[C@H](CC(=O)NCCCCc3ccccc3)C(=O)N(CCC3=CCCCC3)C1=C[C@H](C1CCCC1)O[C@@H]2C | / | 20 | / | / | / | / | /
Cc1ccc(Cn2c(N/N=C/c3ccncc3)nc3c2c(=O)n(C)c(=O)n3C)cc1 | -1 | -1 | 26 | -6 | 9 | / | /
CC1CCN(c2cc(N3CCOCC3)c([N+](=O)[O-])cc2F)CC1 | -9 | 12 | 10 | -6 | 7 | / | /
CCOC(=O)c1c(C)nc2ncccn12 | -1 | -15 | 17 | 75* | 7 | 37* | 38*
NS(=O)(=O)c1ccc(NC(=O)CSc2nnc(-c3cccs3)o2)cc1 | / | -3 | / | / | / | / | /
COC(=O)N1C[C@H](OC)[C@H]2C[C@@H]1c1ccccc1O2 | / | 0 | / | / | / | / | /
CCOC(=O)CNS(=O)(=O)c1ccc2c3c(cccc13)C(=O)N2CC | -9 | -40 | 9 | 59* | 9 | 46* | 41*
COC(=O)Cc1nnn2c1[C@@H](C)[C@@H](c1ccccc1Br)O[C@@H](C)C2 | / | -7 | / | / | / | / | /
COc1cccc(-c2cnc3cccnn23)c1 | / | -62 | -3 | 53* | / | 97* | 69*
CCCCNc1c(-c2cccc(SC(C)CC)c2)nc2ccc(Cl)cn12 (stereo not given) | 6 | -5 | -4 | 6 | -6 | / | /
Cc1c(NC(=O)c2ccc(C(=O)Nc3c(C)n(C)n(-c4ccccc4)c3=O)cc2)c(=O)n(-c2ccccc2)n1C | -4 | -3 | 16 | 3 | -21 | / | /
CCCNC(=O)c1ccc2nc(-c3ccccc3)c(-c3ccccc3)nc2c1 | 63 | 2 | 20 | 31* | 7 | 62* | 41*
COCCCNc1ncnc2c1sc1nc(-c3ccco3)c3c(c12)CC(C)(C)OC3 | 18 | -21 | 39* | 39* | -5 | 98* | 94*
CC(C)CN(CC(C)C)C(=O)c1cc2c(=O)n3ccccc3nc2s1 | 10 | -62 | 4 | 59* | 1 | + | 194*
Nc1cc(-c2ccccc2)n2c(n1)nc1ccccc12 | -6 | -1 | 2 | 4 | 3 | / | /
Cc1c(C)c2ccc(OC(C)C(=O)NCc3ccccn3)cc2oc1=O (stereo not given) | -3 | -66 | 12 | 87* | 10 | 155* | 121*
Cc1nc2ccc(NC(=O)N3CCOCC3)cc2nc1C | -4 | -75 | 9 | 43* | -3 | + | 147*
